The results in this text go back to PMC4336329 (PLoS ONE, 2015).

Structures are written as SMILES. The campaign covered roughly 310,000 compounds. About 14,000 (4.5%) showed an effect of 50% or more. Effects have a minus sign here. For the sample, strong results were picked, then their nearest neighbours and some compounds at random.
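Also: peak tail current of the secondary pulse compared with the same well before compound.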

The target of this test is human ether-à-go-go-related gene (hERG) potassium channel (human, UniProt Q12809). Nature of the test: primary screen, population patch clamp on CHO cells stably expressing hERG; higher = less effect of the substance.
human ether-à-go-go-related gene (hERG) potassium channel, sequence (Q12809 whole entry, looked up): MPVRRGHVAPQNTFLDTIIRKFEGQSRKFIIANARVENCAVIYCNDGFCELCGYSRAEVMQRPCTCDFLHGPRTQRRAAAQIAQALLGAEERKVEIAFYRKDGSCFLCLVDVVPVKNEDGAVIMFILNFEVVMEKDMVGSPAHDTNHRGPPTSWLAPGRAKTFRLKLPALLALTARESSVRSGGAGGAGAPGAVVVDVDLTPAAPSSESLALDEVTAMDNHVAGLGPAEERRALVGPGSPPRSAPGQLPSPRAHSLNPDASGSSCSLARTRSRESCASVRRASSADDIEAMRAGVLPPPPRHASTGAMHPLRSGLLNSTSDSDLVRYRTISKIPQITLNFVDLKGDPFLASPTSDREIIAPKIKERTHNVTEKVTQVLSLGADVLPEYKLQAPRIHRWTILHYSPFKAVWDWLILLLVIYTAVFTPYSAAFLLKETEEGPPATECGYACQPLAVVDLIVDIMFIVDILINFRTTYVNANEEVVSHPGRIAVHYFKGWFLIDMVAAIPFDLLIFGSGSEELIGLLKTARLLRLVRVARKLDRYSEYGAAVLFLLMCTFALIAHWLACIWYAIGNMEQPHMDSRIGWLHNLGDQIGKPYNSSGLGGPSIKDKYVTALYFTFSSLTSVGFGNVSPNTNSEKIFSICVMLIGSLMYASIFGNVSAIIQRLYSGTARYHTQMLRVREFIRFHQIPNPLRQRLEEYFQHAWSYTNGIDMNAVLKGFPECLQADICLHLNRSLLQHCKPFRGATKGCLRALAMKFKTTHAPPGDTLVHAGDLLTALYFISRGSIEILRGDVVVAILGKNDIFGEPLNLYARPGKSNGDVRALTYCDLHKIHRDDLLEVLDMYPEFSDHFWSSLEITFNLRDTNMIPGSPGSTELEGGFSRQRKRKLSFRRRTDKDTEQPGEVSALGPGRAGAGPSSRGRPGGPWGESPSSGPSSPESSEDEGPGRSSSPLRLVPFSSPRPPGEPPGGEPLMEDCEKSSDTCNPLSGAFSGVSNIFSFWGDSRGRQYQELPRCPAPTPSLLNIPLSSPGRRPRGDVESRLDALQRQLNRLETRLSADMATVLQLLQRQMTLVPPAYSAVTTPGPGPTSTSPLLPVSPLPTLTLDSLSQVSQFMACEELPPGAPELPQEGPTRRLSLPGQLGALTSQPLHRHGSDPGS
In the case of `Br.Cc1nc(C)c(-c2csc(Nc3cccc(O)c3)n2)s1`, the “hERG current change (%, negative = inhibition) at 10uM” value is recorded as 6.25%.

Turning to `O=C(CCc1nnc2n(Cc3ccc(Cl)cc3)c(=O)c3ccccc3n12)NCCCN1CCOCC1`, the “hERG current change (%, negative = inhibition) at 10uM” value is given as -59.9%.

Take `COC(=O)c1ccc2c(=O)[nH]c(CCl)nc2c1`: the “hERG current change (%, negative = inhibition) at 10uM” value was 10.7%.

As to `COC(=O)C(NC(=O)CCC(=O)N[C@@H](C(=O)OC)c1ccccc1)c1ccccc1` (stereo partly shown), the “hERG current change (%, negative = inhibition) at 10uM” value is given as 9.88%.

In the case of `CSc1ccc(CN2CCC(C(=O)NCc3ccc(C)cc3)CC2)cc1.O=C(O)C(=O)O`, the “hERG current change (%, negative = inhibition) at 10uM” value is given as -87.6%.

On to `CC(=O)Nc1cccc(-c2nnc3c4ccccc4c(C)nn23)c1`, for which the “hERG current change (%, negative = inhibition) at 10uM” value was -0.564%.

On to `O=C(C1CCC(=O)N(C2CCCC2)C1)N1CCC(Oc2ccccc2Cl)CC1` (stereo not shown), for which the “hERG current change (%, negative = inhibition) at 10uM” value is given as -62.1%.

For the compound `CSCC(=O)N1CCCC(CO)(CCCc2ccccc2)C1` (stereo not shown), the “hERG current change (%, negative = inhibition) at 10uM” value was determined as -4.78%.

For the compound `CCN1C(=O)C2C(C1=O)N1C(c3cccs3)C3C(=O)N(CC)C(=O)C3N1C2c1cccs1` (stereo not shown), the “hERG current change (%, negative = inhibition) at 10uM” value was 15.7%.

For the compound `O=C(c1ccco1)N1CCN(c2ccc(N3CCCCC3)nn2)CC1`, the “hERG current change (%, negative = inhibition) at 10uM” value is -44.8%.

As for `CCOC(=O)CC(=O)CSc1nc2nc(C)cc(C)n2n1`, the “hERG current change (%, negative = inhibition) at 10uM” value came out at 8.34%.

Take `O=C(NCc1ccccn1)c1ccc(Cl)c(S(=O)(=O)N2CCOCC2)c1`: the “hERG current change (%, negative = inhibition) at 10uM” value was -4.89%.

For `Cc1c(Cl)cccc1NC(=S)N1CC2CC(C1)c1cccc(=O)n1C2` (stereo not shown), the “hERG current change (%, negative = inhibition) at 10uM” value amounted to -4.67%.

Turning to `O=C(c1ccc2c(c1)OCO2)N1CCN(c2ccc(F)cc2)CC1`, the “hERG current change (%, negative = inhibition) at 10uM” value is given as -30.4%.

For `COc1ccccc1C(=O)Oc1ccc(N2C(=O)CCC2=O)cc1`, the “hERG current change (%, negative = inhibition) at 10uM” value is listed as -0.543%.

On to `OCC1(Cc2cccc(Cl)c2)CCCN(Cc2cnn(-c3ccccc3)c2)C1` (stereo not shown), for which the “hERG current change (%, negative = inhibition) at 10uM” value is -54.7%.

Turning to `CCOC(=O)c1ccc(NC(=S)NCc2ccco2)cc1`, the “hERG current change (%, negative = inhibition) at 10uM” value was -11.1%.

Consider `CC(C)c1cc(-c2cc(C(=O)Nc3ccccc3)on2)nc(NCC2CC2)n1`, for which the “hERG current change (%, negative = inhibition) at 10uM” value was 10.3%.

For the compound `O=S1(=O)N(Cc2ccccc2F)CCCN1Cc1c(F)cccc1Cl`, the “hERG current change (%, negative = inhibition) at 10uM” value is reported as 7.29%.

Take `Cc1cc(OC(C)C)nc(NCc2ccccc2)n1`: the “hERG current change (%, negative = inhibition) at 10uM” value is listed as -3.54%.

For the compound `CC(=O)NCC(=O)OCc1ccc([N+](=O)[O-])cc1`, the “hERG current change (%, negative = inhibition) at 10uM” value is given as 3.26%.

Consider `COc1ccc(S(=O)(=O)N2CCC(C(=O)N3CCc4ccccc4C3)CC2)cc1OC`, for which the “hERG current change (%, negative = inhibition) at 10uM” value is on record as -27.4%.

For the compound `CN1CCN(S(=O)(=O)c2cccc(C(=O)Nc3sccc3C(N)=O)c2)CC1`, the “hERG current change (%, negative = inhibition) at 10uM” value is on record as -75.4%.

As to `COc1cc2ccccc2cc1C(=O)N(CCN(C)C)c1nc2c(F)cccc2s1.Cl`, the “hERG current change (%, negative = inhibition) at 10uM” value worked out at -38.4%.

For the compound `O=C(c1ccc(S(=O)(=O)NCc2ccco2)cc1)N1CCN(Cc2ccc3c(c2)OCO3)CC1`, the “hERG current change (%, negative = inhibition) at 10uM” value was -32.5%.

In the case of `Cc1cccc(OCC(=O)N2CCOCC2)c1`, the “hERG current change (%, negative = inhibition) at 10uM” value turned out to be 15.5%.

`CC(C)OCCCn1c(=N)c(S(=O)(=O)c2ccccc2)cc2c(=O)n3ccccc3nc21`: the “hERG current change (%, negative = inhibition) at 10uM” value was determined as -43.6%.

In the case of `O=C(NN1C(=O)c2ccccc2NC1c1cccnc1)c1ccc([N+](=O)[O-])cc1` (stereo not shown), the “hERG current change (%, negative = inhibition) at 10uM” value is on record as -37.5%.

For the compound `COc1ccc(C2C(=O)N(C3CCCCC3)CC(=O)N2C2CCCC2)cc1` (stereo not shown), the “hERG current change (%, negative = inhibition) at 10uM” value is listed as -12.1%.

As for `CC(C)c1cc(-c2n[nH]c(=S)n2Cc2ccccc2)cs1`, the “hERG current change (%, negative = inhibition) at 10uM” value is 17.8%.

As for `C=CCNC(=O)c1ccc(Cl)cc1Cl`, the “hERG current change (%, negative = inhibition) at 10uM” value was 11.8%.

Regarding `COc1ccc(OC)c2c1C(=O)C(Cl)=C(Cl)C2=O`, the “hERG current change (%, negative = inhibition) at 10uM” value is 13.4%.

With `COc1cccc(CNc2nc3ccccc3n2CCN2CCCCC2)c1OC`, the “hERG current change (%, negative = inhibition) at 10uM” value is on record as -63.6%.

As for `CCN1C(=O)N[C@@H](c2cccs2)C(C(=O)OC)=C1C`, the “hERG current change (%, negative = inhibition) at 10uM” value is recorded as 10.2%.

Consider `Cc1[nH]c2ccc(OC(F)(F)F)cc2c1CCNCc1cccc([N+](=O)[O-])c1`, for which the “hERG current change (%, negative = inhibition) at 10uM” value stood at -25.4%.

As to `O=[N+]([O-])c1ccccc1NCc1ccc(Cl)cc1`, the “hERG current change (%, negative = inhibition) at 10uM” value amounted to -19.5%.

Regarding `O=C(NCCCn1ccnc1)C(=O)Nc1ccccc1`, the “hERG current change (%, negative = inhibition) at 10uM” value was 11.8%.

As for `CC(=O)OC1CC(c2cc(C(C)(C)C)c(O)c(C(C)(C)C)c2)=NO1` (stereo not shown), the “hERG current change (%, negative = inhibition) at 10uM” value was found to be 0.755%.

As for `CC1CCN(CC(C)CNC(=O)c2cc(-c3ccccn3)nc3ccccc23)CC1` (stereo not shown), the “hERG current change (%, negative = inhibition) at 10uM” value is on record as -62.5%.

Consider `COc1ccccc1NC(=S)N1CC(C)OC(C)C1` (stereo not shown), for which the “hERG current change (%, negative = inhibition) at 10uM” value came out at 19.5%.

Take `CCC(=O)Nc1cc(C(=O)O)ccc1Sc1ccc(C)cc1`: the “hERG current change (%, negative = inhibition) at 10uM” value is reported as 4.85%.

As to `O=C(c1ccccc1)N1CCN(c2ncnc3sc4c(c23)CCC4)CC1`, the “hERG current change (%, negative = inhibition) at 10uM” value is -56%.

As to `COCCn1c(SCC(=O)Nc2nnc(C)s2)nnc1-c1ccncc1`, the “hERG current change (%, negative = inhibition) at 10uM” value was -0.996%.

With `Cc1cccc(N2CCN(CC(O)COCc3cccs3)CC2)c1C` (stereo not shown), the “hERG current change (%, negative = inhibition) at 10uM” value is -70.8%.

For `Cc1ccc(-n2cc(-c3ccccc3)c3c(=O)[nH]cnc32)cc1`, the “hERG current change (%, negative = inhibition) at 10uM” value is 8.89%.

On to `O=C(N/N=C/c1cccnc1)c1ccccc1OCc1cccc(Br)c1`, for which the “hERG current change (%, negative = inhibition) at 10uM” value is reported as -17.1%.

As for `COc1cccc(C(=O)N2CCC3(CC2)OCCO3)c1`, the “hERG current change (%, negative = inhibition) at 10uM” value was 20.3%.

Take `O=[N+]([O-])c1ccccc1S(=O)(=O)N1CCN(C2CCCC2)CC1`: the “hERG current change (%, negative = inhibition) at 10uM” value is 0.58%.

As for `CN(C)S(=O)(=O)c1cccc(NC(=O)Cn2cnc3ccccc3c2=O)c1`, the “hERG current change (%, negative = inhibition) at 10uM” value is 8.28%.

Regarding `CCCn1cnc2cc(NCc3cccc(OC)c3)ccc21`, the “hERG current change (%, negative = inhibition) at 10uM” value was -67.2%.

`CCOC(=O)C(Cc1ccccc1)(NC(C)=O)C(=O)OCC`: the “hERG current change (%, negative = inhibition) at 10uM” value is listed as 7.61%.

For the compound `O=C(/C=C\c1ccco1)Nc1ccc(N2CCN(C(=O)c3ccccc3)CC2)cc1`, the “hERG current change (%, negative = inhibition) at 10uM” value was -55.7%.
